ChEMBL document CHEMBL1961873, “Compounds: GSK PKIS; Assays: Nanosyn kinase panel” (2012)

Key:
[1] = target: Fibroblast growth factor receptor 4 (Homo sapiens) (UniProt P22455); conditions: at 1 µM;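 note: reported figure is the averaged percent inhibition of FGFR4, from the GSK PKIS kinase screening panel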
[2] = target: Tyrosine-protein kinase Fgr (Homo sapiens) (UniProt P09769); conditions: at 0.1 µM
[3] = target: Tyrosine-protein kinase Fgr (Homo sapiens) (UniProt P09769); conditions: at 1 µM
[4] = target: Vascular endothelial growth factor receptor 1 (Homo sapiens) (UniProt P17948); conditions: at 0.1 µM
Vascular endothelial growth factor receptor 1 (Homo sapiens), sequence (P17948 whole entry): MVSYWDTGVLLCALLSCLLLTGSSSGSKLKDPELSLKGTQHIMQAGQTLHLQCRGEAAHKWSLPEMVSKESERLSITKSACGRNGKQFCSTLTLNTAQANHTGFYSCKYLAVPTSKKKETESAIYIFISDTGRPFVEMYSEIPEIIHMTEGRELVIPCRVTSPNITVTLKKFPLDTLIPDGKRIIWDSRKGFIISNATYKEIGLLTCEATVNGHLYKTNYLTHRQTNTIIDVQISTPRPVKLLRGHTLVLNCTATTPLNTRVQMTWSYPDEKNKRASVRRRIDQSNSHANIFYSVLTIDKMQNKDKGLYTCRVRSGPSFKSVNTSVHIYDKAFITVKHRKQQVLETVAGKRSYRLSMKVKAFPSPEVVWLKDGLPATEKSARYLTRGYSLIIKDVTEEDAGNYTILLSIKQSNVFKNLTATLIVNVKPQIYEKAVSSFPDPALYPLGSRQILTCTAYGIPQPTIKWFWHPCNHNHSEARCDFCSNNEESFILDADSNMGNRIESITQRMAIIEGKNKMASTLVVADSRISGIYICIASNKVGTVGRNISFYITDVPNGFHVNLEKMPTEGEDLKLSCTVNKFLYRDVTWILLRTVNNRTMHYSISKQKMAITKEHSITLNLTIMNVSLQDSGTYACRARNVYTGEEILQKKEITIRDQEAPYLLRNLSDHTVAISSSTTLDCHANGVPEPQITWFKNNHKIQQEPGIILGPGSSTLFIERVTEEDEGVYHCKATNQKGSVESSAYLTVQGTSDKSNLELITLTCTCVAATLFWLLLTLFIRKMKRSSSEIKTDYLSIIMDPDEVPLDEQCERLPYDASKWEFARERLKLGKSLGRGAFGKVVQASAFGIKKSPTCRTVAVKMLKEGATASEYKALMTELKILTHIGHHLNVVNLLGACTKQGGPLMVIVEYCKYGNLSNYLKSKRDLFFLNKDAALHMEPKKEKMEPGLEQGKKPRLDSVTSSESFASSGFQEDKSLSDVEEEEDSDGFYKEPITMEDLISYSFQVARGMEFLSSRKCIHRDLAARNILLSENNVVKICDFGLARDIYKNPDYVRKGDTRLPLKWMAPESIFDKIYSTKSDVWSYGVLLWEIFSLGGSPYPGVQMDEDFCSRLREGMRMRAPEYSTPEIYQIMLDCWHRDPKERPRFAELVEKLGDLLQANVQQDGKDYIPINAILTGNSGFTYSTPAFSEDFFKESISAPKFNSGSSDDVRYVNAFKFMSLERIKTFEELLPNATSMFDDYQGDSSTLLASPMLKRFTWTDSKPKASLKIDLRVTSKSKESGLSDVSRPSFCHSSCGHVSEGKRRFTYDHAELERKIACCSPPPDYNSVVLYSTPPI

[5] = target: Vascular endothelial growth factor receptor 1 (Homo sapiens) (UniProt P17948); conditions: at 1 µM
[6] = target: Receptor-type tyrosine-protein kinase FLT3 (Homo sapiens) (UniProt P36888); conditions: at 0.1 µM
[7] = target: Receptor-type tyrosine-protein kinase FLT3 (Homo sapiens) (UniProt P36888); conditions: at 1 µM
[8] = system: T1, Receptor-type tyrosine-protein kinase FLT3 (Homo sapiens), P36888 [D835Y]; conditions: at 0.1 µM
T1 sequence (whole entry): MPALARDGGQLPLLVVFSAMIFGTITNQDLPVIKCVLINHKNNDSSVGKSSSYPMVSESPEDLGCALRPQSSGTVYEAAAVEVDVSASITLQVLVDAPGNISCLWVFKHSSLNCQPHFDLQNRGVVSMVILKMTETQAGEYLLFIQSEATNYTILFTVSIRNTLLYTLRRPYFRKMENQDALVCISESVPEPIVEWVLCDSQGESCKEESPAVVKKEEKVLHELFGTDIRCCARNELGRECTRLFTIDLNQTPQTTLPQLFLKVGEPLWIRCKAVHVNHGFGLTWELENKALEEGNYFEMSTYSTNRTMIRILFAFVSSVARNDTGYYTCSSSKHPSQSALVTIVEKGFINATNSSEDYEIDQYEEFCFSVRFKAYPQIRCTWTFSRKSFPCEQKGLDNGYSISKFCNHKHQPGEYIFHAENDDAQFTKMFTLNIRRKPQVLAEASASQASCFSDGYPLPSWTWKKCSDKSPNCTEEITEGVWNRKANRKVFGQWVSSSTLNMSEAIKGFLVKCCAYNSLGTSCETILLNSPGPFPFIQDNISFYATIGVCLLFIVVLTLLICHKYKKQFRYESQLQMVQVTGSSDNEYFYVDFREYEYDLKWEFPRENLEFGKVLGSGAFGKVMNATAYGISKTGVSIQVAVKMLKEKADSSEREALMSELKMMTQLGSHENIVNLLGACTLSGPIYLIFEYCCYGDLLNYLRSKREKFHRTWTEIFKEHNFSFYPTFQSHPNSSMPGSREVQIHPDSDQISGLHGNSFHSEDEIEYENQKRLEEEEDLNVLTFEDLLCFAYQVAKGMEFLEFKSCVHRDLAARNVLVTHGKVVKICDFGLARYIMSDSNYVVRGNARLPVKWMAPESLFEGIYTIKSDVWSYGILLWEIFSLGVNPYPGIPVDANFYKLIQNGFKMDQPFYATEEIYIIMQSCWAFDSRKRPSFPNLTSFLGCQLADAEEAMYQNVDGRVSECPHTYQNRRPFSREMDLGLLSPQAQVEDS

[9] = target: Non-receptor tyrosine-protein kinase TYK2 (Homo sapiens) (UniProt P29597); conditions: at 1 µM;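 note: values are mean percent inhibition of TYK2 kinase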
Non-receptor tyrosine-protein kinase TYK2 (Homo sapiens), sequence (P29597 whole entry): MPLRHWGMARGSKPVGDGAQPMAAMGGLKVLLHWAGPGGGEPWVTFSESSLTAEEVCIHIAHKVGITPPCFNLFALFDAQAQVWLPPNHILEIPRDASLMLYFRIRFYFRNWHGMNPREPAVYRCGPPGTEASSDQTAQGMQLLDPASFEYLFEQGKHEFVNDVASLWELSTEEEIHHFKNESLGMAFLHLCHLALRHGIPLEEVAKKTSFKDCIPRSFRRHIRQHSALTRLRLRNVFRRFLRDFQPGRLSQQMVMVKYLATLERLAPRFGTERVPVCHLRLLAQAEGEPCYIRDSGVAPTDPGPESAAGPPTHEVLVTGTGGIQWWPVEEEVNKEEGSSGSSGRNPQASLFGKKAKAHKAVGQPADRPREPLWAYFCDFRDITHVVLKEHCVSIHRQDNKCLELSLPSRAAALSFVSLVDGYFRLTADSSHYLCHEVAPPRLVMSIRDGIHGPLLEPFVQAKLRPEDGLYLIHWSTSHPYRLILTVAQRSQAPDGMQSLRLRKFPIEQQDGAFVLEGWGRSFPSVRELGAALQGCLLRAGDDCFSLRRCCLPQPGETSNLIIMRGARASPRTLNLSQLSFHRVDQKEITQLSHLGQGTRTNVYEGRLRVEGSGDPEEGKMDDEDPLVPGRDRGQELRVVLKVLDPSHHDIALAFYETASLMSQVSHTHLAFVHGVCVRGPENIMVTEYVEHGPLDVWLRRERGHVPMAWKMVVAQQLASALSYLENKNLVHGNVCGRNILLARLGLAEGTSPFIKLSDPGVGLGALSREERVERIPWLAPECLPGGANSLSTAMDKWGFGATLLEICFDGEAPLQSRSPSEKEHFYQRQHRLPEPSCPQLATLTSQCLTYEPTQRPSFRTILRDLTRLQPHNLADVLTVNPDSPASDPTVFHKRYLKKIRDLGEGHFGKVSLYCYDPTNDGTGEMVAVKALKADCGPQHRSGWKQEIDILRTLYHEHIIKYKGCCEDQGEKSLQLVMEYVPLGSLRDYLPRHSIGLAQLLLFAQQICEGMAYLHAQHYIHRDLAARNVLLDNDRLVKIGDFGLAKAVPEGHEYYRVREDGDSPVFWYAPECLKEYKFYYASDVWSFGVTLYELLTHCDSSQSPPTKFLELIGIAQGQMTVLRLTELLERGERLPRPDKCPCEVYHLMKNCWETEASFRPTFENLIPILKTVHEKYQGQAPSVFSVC

[10] = target: T2, Tyrosine-protein kinase receptor TYRO3 (Homo sapiens) (UniProt Q06418); conditions: at 0.1 µM
T2 sequence (whole entry): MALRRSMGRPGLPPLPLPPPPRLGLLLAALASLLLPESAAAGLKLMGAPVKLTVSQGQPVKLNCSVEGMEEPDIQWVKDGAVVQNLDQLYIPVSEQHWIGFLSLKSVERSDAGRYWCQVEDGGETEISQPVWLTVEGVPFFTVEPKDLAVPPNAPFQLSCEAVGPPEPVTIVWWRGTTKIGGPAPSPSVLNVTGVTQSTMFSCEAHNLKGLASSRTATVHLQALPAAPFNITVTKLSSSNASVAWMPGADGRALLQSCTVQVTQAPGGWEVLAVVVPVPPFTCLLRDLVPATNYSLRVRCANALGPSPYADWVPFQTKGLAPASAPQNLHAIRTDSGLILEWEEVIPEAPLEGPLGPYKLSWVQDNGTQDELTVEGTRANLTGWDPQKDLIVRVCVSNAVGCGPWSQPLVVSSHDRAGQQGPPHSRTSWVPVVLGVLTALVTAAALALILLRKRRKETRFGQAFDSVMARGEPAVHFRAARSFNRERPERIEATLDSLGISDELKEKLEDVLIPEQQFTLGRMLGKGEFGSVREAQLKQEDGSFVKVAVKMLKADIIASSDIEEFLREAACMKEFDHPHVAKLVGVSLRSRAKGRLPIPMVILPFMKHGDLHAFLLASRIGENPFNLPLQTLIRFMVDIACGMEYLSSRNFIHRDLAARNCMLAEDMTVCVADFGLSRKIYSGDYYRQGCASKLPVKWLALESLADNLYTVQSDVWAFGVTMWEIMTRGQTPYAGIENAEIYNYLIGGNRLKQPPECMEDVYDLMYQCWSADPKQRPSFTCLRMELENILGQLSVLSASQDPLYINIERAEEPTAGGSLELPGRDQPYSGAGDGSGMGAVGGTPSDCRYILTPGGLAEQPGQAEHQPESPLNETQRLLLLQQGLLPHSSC

[11] = target: T2, Tyrosine-protein kinase receptor TYRO3 (Homo sapiens); conditions: at 1 µM
[12] = target: Tyrosine-protein kinase Yes (Homo sapiens) (UniProt P07947); conditions: at 0.1 µM
Tyrosine-protein kinase Yes (Homo sapiens), sequence (P07947 2-543 limits assumed): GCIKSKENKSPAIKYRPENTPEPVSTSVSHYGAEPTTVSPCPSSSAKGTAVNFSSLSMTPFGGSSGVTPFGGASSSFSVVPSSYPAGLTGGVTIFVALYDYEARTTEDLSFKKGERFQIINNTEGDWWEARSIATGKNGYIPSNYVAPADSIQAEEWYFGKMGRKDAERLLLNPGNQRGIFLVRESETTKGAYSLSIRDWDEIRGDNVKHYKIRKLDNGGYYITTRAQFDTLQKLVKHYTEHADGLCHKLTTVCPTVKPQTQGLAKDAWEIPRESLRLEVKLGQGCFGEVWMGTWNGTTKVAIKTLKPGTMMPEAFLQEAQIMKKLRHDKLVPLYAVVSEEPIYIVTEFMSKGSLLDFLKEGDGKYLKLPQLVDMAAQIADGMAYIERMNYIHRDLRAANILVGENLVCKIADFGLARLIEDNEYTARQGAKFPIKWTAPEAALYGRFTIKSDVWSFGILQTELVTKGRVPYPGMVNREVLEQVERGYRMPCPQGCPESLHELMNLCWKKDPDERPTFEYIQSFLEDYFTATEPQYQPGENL

[13] = target: Tyrosine-protein kinase Yes (Homo sapiens) (UniProt P07947); conditions: at 1 µM
[14] = target: T3, Tyrosine-protein kinase ZAP-70 (Homo sapiens) (UniProt P43403); conditions: at 0.1 µM
T3 sequence (whole entry): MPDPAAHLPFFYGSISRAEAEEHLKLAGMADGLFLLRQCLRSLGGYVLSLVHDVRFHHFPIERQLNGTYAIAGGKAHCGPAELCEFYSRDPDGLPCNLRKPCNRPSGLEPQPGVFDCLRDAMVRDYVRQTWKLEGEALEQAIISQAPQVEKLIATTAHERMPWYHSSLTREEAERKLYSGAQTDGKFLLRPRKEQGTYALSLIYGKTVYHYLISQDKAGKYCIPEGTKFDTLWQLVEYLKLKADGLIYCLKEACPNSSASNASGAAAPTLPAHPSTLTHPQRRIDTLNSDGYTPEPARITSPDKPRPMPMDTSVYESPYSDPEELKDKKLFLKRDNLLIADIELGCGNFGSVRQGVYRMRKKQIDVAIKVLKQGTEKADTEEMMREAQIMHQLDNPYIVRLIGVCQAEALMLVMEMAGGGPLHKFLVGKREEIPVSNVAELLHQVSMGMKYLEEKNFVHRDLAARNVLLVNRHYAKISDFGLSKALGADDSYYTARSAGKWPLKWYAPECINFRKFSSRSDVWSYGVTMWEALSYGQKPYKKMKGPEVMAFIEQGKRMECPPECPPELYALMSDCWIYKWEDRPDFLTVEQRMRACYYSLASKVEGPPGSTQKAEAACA

[15] = target: T3, Tyrosine-protein kinase ZAP-70 (Homo sapiens); conditions: at 1 µM
[16] = target: Serine/threonine-protein kinase B-raf (Homo sapiens) (UniProt P15056); conditions: at 0.1 µM
[17] = target: Serine/threonine-protein kinase B-raf (Homo sapiens) (UniProt P15056); conditions: at 1 µM
[18] = system: Serine/threonine-protein kinase B-raf (Homo sapiens), P15056 [V600E]; conditions: at 0.1 µM
[19] = system: Serine/threonine-protein kinase B-raf (Homo sapiens), P15056 [V600E]; conditions: at 1 µM
[20] = target: RAF proto-oncogene serine/threonine-protein kinase (Homo sapiens) (UniProt P04049); conditions: at 0.1 µM;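 note: values are mean CRAF kinase inhibition from profiling of the GSK Published Kinase Inhibitor Set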
RAF proto-oncogene serine/threonine-protein kinase (Homo sapiens), sequence (P04049 whole entry): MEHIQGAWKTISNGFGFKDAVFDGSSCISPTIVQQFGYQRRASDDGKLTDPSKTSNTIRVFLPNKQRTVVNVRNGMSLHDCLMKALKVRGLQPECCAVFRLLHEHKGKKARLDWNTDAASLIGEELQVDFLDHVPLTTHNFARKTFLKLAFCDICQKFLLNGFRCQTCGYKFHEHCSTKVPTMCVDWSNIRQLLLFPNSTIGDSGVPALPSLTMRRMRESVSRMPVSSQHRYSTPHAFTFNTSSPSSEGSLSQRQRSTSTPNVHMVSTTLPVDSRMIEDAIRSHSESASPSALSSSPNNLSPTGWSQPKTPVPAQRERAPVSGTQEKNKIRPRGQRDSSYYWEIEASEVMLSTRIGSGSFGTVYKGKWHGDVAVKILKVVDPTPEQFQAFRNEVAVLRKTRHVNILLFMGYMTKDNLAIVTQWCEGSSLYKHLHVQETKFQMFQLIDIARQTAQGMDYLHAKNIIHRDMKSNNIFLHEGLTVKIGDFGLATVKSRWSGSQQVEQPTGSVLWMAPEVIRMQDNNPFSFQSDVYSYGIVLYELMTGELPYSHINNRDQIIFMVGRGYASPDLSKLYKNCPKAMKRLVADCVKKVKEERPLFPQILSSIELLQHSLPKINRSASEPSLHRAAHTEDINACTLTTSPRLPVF

Tyrosine-protein kinase Fgr (Homo sapiens), sequence (P09769 2-529 limits assumed): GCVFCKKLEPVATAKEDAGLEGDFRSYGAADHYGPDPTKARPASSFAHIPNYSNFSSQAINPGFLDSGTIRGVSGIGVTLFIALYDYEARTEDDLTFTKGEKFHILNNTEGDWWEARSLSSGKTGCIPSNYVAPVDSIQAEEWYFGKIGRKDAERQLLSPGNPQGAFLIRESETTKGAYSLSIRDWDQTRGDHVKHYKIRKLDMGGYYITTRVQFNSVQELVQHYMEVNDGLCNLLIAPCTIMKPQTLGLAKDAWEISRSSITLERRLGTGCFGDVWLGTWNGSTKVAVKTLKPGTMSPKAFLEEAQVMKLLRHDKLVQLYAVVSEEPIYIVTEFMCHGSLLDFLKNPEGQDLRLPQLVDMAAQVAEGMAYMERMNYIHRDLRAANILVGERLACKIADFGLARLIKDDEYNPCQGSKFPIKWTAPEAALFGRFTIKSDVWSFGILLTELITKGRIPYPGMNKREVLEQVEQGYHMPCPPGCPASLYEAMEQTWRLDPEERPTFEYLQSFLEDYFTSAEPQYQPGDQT
Fibroblast growth factor receptor 4 (Homo sapiens), sequence (P22455 22-802 limits assumed): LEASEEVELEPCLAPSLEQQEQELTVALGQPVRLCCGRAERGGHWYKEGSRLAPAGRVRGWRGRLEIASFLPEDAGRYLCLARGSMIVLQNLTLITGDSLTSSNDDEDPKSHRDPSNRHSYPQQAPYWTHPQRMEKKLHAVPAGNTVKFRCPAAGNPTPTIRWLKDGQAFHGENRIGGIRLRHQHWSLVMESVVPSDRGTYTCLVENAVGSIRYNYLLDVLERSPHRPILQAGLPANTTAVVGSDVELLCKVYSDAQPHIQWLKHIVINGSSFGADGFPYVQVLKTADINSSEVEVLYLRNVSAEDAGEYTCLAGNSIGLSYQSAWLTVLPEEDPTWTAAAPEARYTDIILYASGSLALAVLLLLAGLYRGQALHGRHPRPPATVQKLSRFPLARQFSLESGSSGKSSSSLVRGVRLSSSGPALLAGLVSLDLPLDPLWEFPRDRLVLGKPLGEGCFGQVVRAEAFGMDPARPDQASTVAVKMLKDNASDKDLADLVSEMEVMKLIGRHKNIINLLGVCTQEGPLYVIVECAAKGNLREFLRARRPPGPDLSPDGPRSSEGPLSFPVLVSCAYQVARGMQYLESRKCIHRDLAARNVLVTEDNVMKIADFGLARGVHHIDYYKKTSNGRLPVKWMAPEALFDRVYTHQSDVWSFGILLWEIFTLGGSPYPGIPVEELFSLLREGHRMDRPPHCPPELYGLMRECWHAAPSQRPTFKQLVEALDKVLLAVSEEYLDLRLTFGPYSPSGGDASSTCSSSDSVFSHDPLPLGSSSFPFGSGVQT

| Structure (SMILES) | inhibition [1] | inhibition [2] | inhibition [3] | inhibition [4] | inhibition [5] | inhibition [6] | inhibition [7] | inhibition [8] | inhibition [9] | inhibition [10] | inhibition [11] | inhibition [12] | inhibition [13] | inhibition [14] | inhibition [15] | inhibition [16] | inhibition [17] | inhibition [18] | inhibition [19] | inhibition [20] |
| --- | --- | --- | --- | --- | --- | --- | --- | --- | --- | --- | --- | --- | --- | --- | --- | --- | --- | --- | --- | --- |
| CN(C)c1ccc2c(c1)/C(=C/Nc1ccc(S(N)(=O)=O)cc1)C(=O)N2 | 3.82% | 2.49% | 16.7% | 1.02% | 12.6% | 3.53% | 17.7% | 0.41% | 17.2% | 3.54% | 7.48% | 2.8% | 14.3% | 2.05% | 5.7% | 2.49% | 4.91% | 2.9% | 5% | 3.91% |
| CCc1cccc(CC)c1/C=C/c1cncc(C(=O)NC)c1 | 0.35% | 3.25% | 11.7% | 4.96% | 2.13% | 2.07% | 4.49% | 2.46% | -3.91% | 1.2% | 2.78% | 3.04% | -1.48% | 0.45% | 0.77% | 3.23% | 2.6% | 2.71% | 2.87% | 5.4% |
| COc1cccc(-n2cnc3c(N/N=C/c4ccncc4)ncnc32)c1 | -3.96% | 6.79% | 19% | -1.12% | 1.4% | 0.88% | 6.95% | 7.7% | 3.46% | 1.07% | 4.59% | 7.55% | 36.4% | -2.42% | -3.33% | -0.31% | -1.09% | -0.89% | -0.68% | -3.41% |
